In PubChem BioAssay (EPA / NIEHS):
Active and inactive are the calls of the source. The calls were made as follows: active = hit-call score of the fitted dose curve at least 0.9, where 1 is the maximum; inactive = score below 0.9.

Columns and labels:
[1] = ATG_CRE_CIS: Attagene CIS-FACTORIAL HepG2 Assay for human cAMP Responsive Element (CRE) binding protein 3 (AID 2282926); conditions: HepG2 CRE cis-reporter, Attagene multiplexed mRNA; actives raise or lower the signal
Summary of the method: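 We dosed HepG2 cells bearing multiple cis-promoter reporter units for 24 h and measured reporter mRNA by RT-PCR with capillary electrophoresis detection. Bidirectional concentration-response fitting used DMSO as negative control.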

[2] = target: CCAAT/enhancer-binding protein beta (Homo sapiens) (UniProt P17676); assay: ATG_C_EBP_CIS: Attagene CIS-FACTORIAL HepG2 Assay for human CCAAT/Enhancer Binding Protein (C/EBP) beta (AID 2282927); conditions: HepG2 Attagene cis-factorial transcription factor reporter; actives raise or lower the signal
Sequence of CCAAT/enhancer-binding protein beta (Homo sapiens) (P17676 whole entry, looked up, the tested form may be a part): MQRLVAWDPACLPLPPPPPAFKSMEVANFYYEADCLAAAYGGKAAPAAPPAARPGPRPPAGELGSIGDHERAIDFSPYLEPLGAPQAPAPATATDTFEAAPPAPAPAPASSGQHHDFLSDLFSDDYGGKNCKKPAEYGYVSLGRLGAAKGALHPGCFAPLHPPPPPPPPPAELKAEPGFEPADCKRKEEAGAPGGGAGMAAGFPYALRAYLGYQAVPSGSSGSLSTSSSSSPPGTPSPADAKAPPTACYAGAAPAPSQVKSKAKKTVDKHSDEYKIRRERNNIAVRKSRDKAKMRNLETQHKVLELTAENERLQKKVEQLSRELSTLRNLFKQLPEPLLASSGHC
Summary of the method: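 Endogenous C/EBPb-driven reporter transcripts measured in transfected human HepG2 cells at 24 h via RT-PCR and capillary electrophoresis of labelled fragments. Activity fitted in both directions relative to DMSO baseline.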

[3] = ATG_CMV_CIS: Attagene CIS-FACTORIAL HepG2 Assay for human CMV (Internal Marker) (AID 2282928); conditions: HepG2 CMV promoter reporter, transcription factor profiling; actives raise or lower the signal;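 also: endpoint acts as a background internal control marker rather than a target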
Summary of the method: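 After transient transfection of HepG2 with reporter transcription units driven by cis-regulatory promoters, cells receive test chemical for 24 h. Labeled reporter amplicons, digested with HpaI, are sized and quantified by capillary electrophoresis against DMSO.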

[4] = ATG_DR4_LXR_CIS: Attagene CIS-FACTORIAL HepG2 Assay for human Liver X Receptor (LXR), DR4 submotif (AID 2282929); conditions: HepG2 Attagene DR4 cis-reporter, mRNA transcription; actives raise or lower the signal
Summary of the method: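 HepG2 cells transiently transfected with cis-promoter-driven multiplexed reporter units (DR4 element) were dosed for 24 h. Reporter mRNA was quantified by RT-PCR, fluorescent primer extension, HpaI digestion and capillary electrophoresis; bidirectional fitting versus DMSO baseline.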

[5] = target: Aryl hydrocarbon receptor (Homo sapiens) (UniProt P35869); assay: ATG_Ahr_CIS: Attagene CIS-FACTORIAL HepG2 Assay for human Aryl Hydrocarbon Receptor (Ahr) (AID 2282930); conditions: HepG2 AhR cis-factorial reporter transcription; actives raise or lower the signal
Sequence of Aryl hydrocarbon receptor (Homo sapiens) (P35869 whole entry, looked up): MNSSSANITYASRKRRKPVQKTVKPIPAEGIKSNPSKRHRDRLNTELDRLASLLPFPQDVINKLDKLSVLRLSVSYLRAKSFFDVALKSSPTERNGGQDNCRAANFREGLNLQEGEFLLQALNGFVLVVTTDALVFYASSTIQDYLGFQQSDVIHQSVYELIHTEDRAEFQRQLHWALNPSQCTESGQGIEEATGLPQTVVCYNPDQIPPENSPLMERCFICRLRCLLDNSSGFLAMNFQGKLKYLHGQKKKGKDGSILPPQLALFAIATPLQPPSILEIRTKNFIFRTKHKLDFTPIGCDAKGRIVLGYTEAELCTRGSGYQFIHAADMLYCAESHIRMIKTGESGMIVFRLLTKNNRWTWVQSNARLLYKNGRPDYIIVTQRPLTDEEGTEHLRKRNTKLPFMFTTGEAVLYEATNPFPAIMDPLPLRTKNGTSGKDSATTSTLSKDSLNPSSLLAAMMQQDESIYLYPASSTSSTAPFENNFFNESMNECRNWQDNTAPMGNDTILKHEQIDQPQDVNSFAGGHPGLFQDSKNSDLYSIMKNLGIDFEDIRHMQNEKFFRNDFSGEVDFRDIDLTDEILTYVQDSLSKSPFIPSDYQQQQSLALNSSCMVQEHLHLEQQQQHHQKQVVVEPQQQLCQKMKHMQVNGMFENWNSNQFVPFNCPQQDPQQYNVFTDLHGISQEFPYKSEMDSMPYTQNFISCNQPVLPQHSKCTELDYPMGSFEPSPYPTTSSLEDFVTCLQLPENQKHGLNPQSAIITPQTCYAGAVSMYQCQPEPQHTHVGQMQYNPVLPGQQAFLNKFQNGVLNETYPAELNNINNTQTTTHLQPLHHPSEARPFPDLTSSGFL
Summary of the method: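 Reporter mRNA levels, quantified by RT-PCR and fluorescent capillary electrophoresis, reflect endogenous AhR transcriptional activity in HepG2 cells carrying transfected cis-promoter reporter constructs. Readout at 24 h post-dose; gain or loss fitted against DMSO baseline.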

[6] = ATG_AP_1_CIS: Attagene CIS-FACTORIAL HepG2 Assay for human Activator Protein 1 (AP-1) (AID 2282931); conditions: HepG2 Attagene cis-factorial AP-1 reporter mRNA; actives raise or lower the signal
Summary of the method: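 HepG2 cells transiently transfected with cis-element-driven multiplex reporter units; 24 h compound exposure. Reporter mRNA quantified by RT-PCR, FAM-labelled fragments resolved by capillary electrophoresis; bidirectional fit versus DMSO baseline.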

[7] = ATG_AP_2_CIS: Attagene CIS-FACTORIAL HepG2 Assay for human Activator Protein 2 (AP-2) (AID 2282932); conditions: HepG2 AP-2 cis-reporter, Attagene transcription factor profiling; actives raise or lower the signal
Summary of the method: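 HepG2, transient MRTU transfection, cis-regulated reporters; 24 h compound exposure; RNA isolated, RT-PCR, 6-FAM labelling, HpaI digest, CE fluorescence. DMSO = negative control/baseline, bidirectional fit.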

[8] = ATG_BRE_CIS: Attagene CIS-FACTORIAL HepG2 Assay for human Bone Morphogenetic Protein (BMP) Response Element (BRE) (AID 2282933); conditions: HepG2 BMP response element reporter, Attagene transcription factor profiling; actives raise or lower the signal
Summary of the method: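 Endogenous transcription factor activity read in transiently transfected HepG2 cells after 24 h chemical exposure. Bidirectional curve fitting against DMSO; readout is reporter transcript level by RT-PCR with capillary electrophoresis of labelled products.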

[9] = target: Retinoic acid receptor alpha (Homo sapiens) (UniProt P10276); assay: ATG_DR5_RAR_CIS: Attagene CIS-FACTORIAL HepG2 Assay for human Retinoic Acid Receptor Alpha (RARE), DR5 submotif (AID 2282934); conditions: HepG2 Attagene cis-factorial RARE DR5 reporter, mRNA; actives raise or lower the signal;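 as to AC50: reporter responds to endogenous RAR alpha beta and gamma in HepG2 not RARA alone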
Sequence of Retinoic acid receptor alpha (Homo sapiens) (P10276 whole entry, looked up): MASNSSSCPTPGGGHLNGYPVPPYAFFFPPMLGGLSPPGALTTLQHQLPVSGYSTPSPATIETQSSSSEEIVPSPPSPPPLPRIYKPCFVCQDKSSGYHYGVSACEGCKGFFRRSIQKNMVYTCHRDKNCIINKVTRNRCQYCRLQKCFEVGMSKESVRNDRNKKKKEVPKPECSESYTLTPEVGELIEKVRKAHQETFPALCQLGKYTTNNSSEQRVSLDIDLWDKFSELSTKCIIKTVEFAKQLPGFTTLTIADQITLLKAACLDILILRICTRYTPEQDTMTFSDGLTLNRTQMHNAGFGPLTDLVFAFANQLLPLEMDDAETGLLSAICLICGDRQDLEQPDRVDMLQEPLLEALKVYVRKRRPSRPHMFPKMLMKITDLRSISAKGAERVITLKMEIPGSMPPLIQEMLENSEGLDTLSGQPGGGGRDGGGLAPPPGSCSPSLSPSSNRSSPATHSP
Summary of the method: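 Reporter transcripts from a DR5-regulated unit, measured via RT-PCR plus capillary electrophoresis, reflect endogenous RAR activity in transiently transfected human HepG2 liver cells. Exposure lasted 24 h; gain or loss of signal scored against DMSO.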

[10] = target: Transcription factor E2F1 (Homo sapiens) (UniProt Q01094); assay: ATG_E2F_CIS: Attagene CIS-FACTORIAL HepG2 Assay for human E2F Transcription Factor 1 (AID 2282935); conditions: HepG2 Attagene cis-reporter, E2F reporter RNA transcripts; actives raise or lower the signal
Sequence of Transcription factor E2F1 (Homo sapiens) (Q01094 whole entry, looked up): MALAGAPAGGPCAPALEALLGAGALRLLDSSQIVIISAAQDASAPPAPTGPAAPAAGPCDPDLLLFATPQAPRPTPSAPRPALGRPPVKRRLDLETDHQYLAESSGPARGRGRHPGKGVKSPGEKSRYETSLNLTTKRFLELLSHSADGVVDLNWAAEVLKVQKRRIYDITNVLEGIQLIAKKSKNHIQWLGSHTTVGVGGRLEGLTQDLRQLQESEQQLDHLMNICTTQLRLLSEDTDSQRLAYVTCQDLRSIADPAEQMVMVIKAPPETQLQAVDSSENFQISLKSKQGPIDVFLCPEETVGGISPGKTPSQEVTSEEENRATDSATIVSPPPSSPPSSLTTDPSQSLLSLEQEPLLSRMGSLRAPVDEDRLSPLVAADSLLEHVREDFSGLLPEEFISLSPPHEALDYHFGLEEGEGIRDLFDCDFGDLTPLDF
Summary of the method: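 Cis-element reporter mRNA induction in transiently transfected HepG2, 24 h exposure. Activity fitted in both directions relative to DMSO negative control.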

Measured: AC50

O=c1[nH]nc(-c2ccc([N+](=O)[O-])o2)o1
inactive: [1] | [2] | [3] | [4] | [5] | [7] | [8] | [9] | [10]
active: [6] 87.6 µM

O=S(=O)(O)c1cc(S(=O)(=O)O)c2ccc3c(S(=O)(=O)O)cc(S(=O)(=O)O)c4ccc1c2c43
inactive: [1] | [2] | [3] | [4] | [5] | [6] | [7] | [8] | [9] | [10]

FC(F)(F)C(=NOCC1OCCO1)c1ccc(Cl)cc1
inactive: [1] | [2] | [3] | [5] | [6] | [7] | [9] | [10]
active: [4] 38.1 µM | [8] 150 µM

Cc1cccc(N)n1
inactive: [1] | [2] | [3] | [4] | [5] | [6] | [7] | [8] | [9] | [10]

C=C(C)C(=O)OCCOc1ccccc1
inactive: [1] | [2] | [3] | [4] | [5] | [6] | [7] | [8] | [9] | [10]

CC(=O)C=CC1C(C)=CCC(C)C1(C)C (stereo not drawn)
inactive: [1] | [2] | [3] | [4] | [5] | [6] | [7] | [8] | [9] | [10]

COc1ccc(NC(C)=O)cc1N
inactive: [1] | [2] | [3] | [4] | [6] | [7] | [8] | [10]
active: [5] 50.4 µM

Cc1ccc(N/N=c2\c(=O)cc/c(=N/Nc3ccc(S(=O)(=O)O)cc3)c2=O)c(C)c1
inactive: [1] | [2] | [3] | [4] | [6] | [7] | [8] | [9] | [10]
active: [5] 9.18 µM

COC(=O)C1=C(C)NC(C)=C(C(=O)OCC(C)C)C1c1ccccc1[N+](=O)[O-] (stereo not drawn)
inactive: [1] | [2] | [3] | [4] | [5] | [6] | [7] | [8] | [9] | [10]

C=C(C)CCO
inactive: [1] | [2] | [3] | [4] | [5] | [6] | [7] | [8] | [9] | [10]

O=c1c2ccccc2nnn1CCl
inactive: [1] | [2] | [3] | [4] | [5] | [6] | [7] | [8] | [9] | [10]

[Cl][In]([Cl])[Cl]
inactive: [1] | [2] | [3] | [4] | [5] | [6] | [7] | [8] | [10]

CC(CC=O)c1ccccc1 (stereo not drawn)
inactive: [1] | [2] | [3] | [7] | [8] | [10]
active: [4] 71.7 µM | [5] 123 µM | [6] 131 µM

c1c[nH]cn1
inactive: [1] | [2] | [3] | [4] | [5] | [6] | [7] | [8] | [10]

CC(C)(C)c1ccc(N)cc1
inactive: [1] | [2] | [3] | [4] | [5] | [6] | [7] | [8] | [9] | [10]

CCCNC(=O)NS(=O)(=O)c1ccc(Cl)cc1
inactive: [1] | [2] | [3] | [4] | [5] | [6] | [7] | [8] | [9] | [10]

CCN(Cc1cccc(S(=O)(=O)O)c1)c1ccc(C(=C2C=CC(=[N+](CC)Cc3cccc(S(=O)(=O)[O-])c3)C=C2)c2ccccc2)cc1
active: [5] 51.2 µM
inactive: [1] | [2] | [3] | [4] | [6] | [7] | [8] | [9] | [10]

CC(=O)Nc1ccc2c(c1)Cc1cc(NC(C)=O)ccc1-2
inactive: [1] | [2] | [3] | [4] | [5] | [6] | [7] | [8] | [9] | [10]

CCCC(=O)OCc1ccccc1
inactive: [1] | [2] | [3] | [4] | [5] | [6] | [7] | [8] | [10]

NNC(=O)c1cccc(C(=O)NN)c1
inactive: [1] | [2] | [3] | [4] | [5] | [6] | [7] | [8] | [10]

Cn1c([N+](=O)[O-])cnc1COC(N)=O
inactive: [1] | [2] | [3] | [4] | [5] | [6] | [7] | [8] | [9] | [10]

CC(C)CCCC(C)CC=O (stereo not drawn)
inactive: [1] | [2] | [3] | [4] | [5] | [6] | [7] | [8] | [10]

CCCCCC/C=C\CCCCCCCC(=O)O
inactive: [2] | [3] | [5] | [6] | [7] | [8] | [10]
active: [1] 34.7 µM | [4] 27.3 µM | [9] 34.2 µM

COc1ccc([C@@H]2CC(=O)c3c(O)cc(O[C@@H]4O[C@H](CO[C@@H]5O[C@@H](C)[C@H](O)[C@@H](O)[C@H]5O)[C@@H](O)[C@H](O)[C@H]4O)cc3O2)cc1OC
inactive: [1] | [2] | [3] | [4] | [5] | [6] | [7] | [8] | [9] | [10]

CN(C)CCCN(C)C
inactive: [1] | [2] | [3] | [4] | [5] | [6] | [7] | [8] | [9] | [10]
